This is an account of results in PubChem BioAssay AID1259372 (The Scripps Research Institute Molecular Screening Center, 2018).

A word on the inhibition: it is the change of the read-out against control, counted positive when it falls.

SMILES strings stand for the structures. About 760 (16%) of roughly 4,700 compounds were called active. The list is a sample of the results. Values without a mark were called inactive.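 How the source made its calls: active means inhibition above a cutoff derived from the DMSO control wells (cut at about 28% in these data); inactive means the rest.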

For the assay, the target named is Microphthalmia-associated transcription factor (Homo sapiens) (UniProt O75030). In words: blockers of human MITF dimerization – biochemical, AlphaScreen, triplicate, confirmation (AID 1259372). As to conditions: AlphaScreen MITF homodimerization, biotin/His-MITF beads; at 2.6 µM; stronger effect = higher value. Background: In Alpha technology, singlet oxygen from a donor bead excites a nearby acceptor bead.
Microphthalmia-associated transcription factor (Homo sapiens), sequence (O75030 whole entry, looked up): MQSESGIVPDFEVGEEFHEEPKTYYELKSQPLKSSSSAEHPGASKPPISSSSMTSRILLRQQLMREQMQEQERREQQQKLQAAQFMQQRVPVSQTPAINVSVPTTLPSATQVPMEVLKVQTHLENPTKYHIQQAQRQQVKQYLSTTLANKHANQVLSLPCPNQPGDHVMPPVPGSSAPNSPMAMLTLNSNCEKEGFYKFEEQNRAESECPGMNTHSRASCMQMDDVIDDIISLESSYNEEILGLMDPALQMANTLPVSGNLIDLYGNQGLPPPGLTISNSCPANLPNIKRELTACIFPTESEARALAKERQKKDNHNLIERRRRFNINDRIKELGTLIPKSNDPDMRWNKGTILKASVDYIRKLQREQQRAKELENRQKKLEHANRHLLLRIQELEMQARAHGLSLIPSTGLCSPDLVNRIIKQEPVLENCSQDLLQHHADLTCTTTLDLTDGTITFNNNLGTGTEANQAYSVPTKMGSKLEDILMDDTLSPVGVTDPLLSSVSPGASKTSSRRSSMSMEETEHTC
On to `COc1ccc(C2C(C(C)=O)=C(C)N=C3SCC(=O)N32)c(OC)c1` (stereo not drawn), for which the inhibition is -3.48%.
The result for `C=CCc1cc(C)ccc1OCCCn1ccnc1` reads -1.07%; that for `COc1cc(CN2CCN(C(=O)C(c3ccccc3)c3ccccc3)CC2)cc(OC)c1OC`, 5.49%; that for `O=C(C1CCN(Cc2nc3ccccc3[nH]2)CC1)N1CCN(c2ccccn2)CC1`, 0.24%.
Under `O=C(c1ccccc1)N1CCN(C2CCCC2)CC1` stands -3.05%.
Consider `COc1ccc2c(c1)CC(C(=O)Nc1ccc(-c3cn[nH]c3)cc1OCC(N)=O)CO2` (stereo not drawn), for which the inhibition was 40.3% (active).
Under `CCN1CCN(CCOc2ccc(-c3ccccc3)cc2)CC1` stands 9.66%.
The result for `CC1CN(CCOc2ccccc2[N+](=O)[O-])CC(C)O1` (stereo not drawn) reads 6.95%; that for `COc1ccc(COCC(O)CNCC(C)(C)CN(C)C)cc1OC` (stereo not drawn), 3.01%; that for `COc1ccc(CN2CCN(C3CCC(C)CC3)CC2)c(OC)c1OC` (stereo not drawn), 2.96%.
Under `CCCCCOc1ccc(OC(=O)c2ccc(-c3ccc(CCC)cn3)cc2)cc1` stands 4.5%; under `COC(=O)C1(C)NC(c2ccc(C)cc2)C2C(=O)N(c3ccc(F)cc3)C(=O)C21` (stereo not drawn), 11.8%.
Turning to `CCN1CCN(CC(=O)N/N=C/c2cccc(Cl)c2)CC1`, the inhibition was 2.25%.
Under `CC(C)(C)NCC(=O)Nc1c2c(nc3ccccc13)N(Cc1ccccc1)CC2` stands 18.3%; under `C=CCNCCOCCOc1cc(C)ccc1C(C)(C)C`, 7.1%.
Under `Cn1c(=NC(=O)COc2ccccc2)sc2cc(S(C)(=O)=O)ccc21` stands 4.53%.
The result for `O=C1NC(c2ccccc2[N+](=O)[O-])C(C(=O)c2cccs2)C(O)(C(F)(F)F)N1` (stereo not drawn) reads 4.8%; that for `c1cc2c(cc1CN1CCN(C3CCCCC3)CC1)OCO2`, -2.28%.
On to `O=C(O)CCCCC1SCC2NC(=O)NC21O` (stereo not drawn), for which the inhibition was 116% (active).
Under `COc1ccc(-c2nc(Nc3cc(OC)c(OC)c(OC)c3)c3[nH]cnc3n2)cc1` stands 14%; under `CC(C)CO/N=C1\C[C@@H](O)[C@@H](O)[C@@H]2[C@@H]3C(=O)N([C@@H](C)c4ccccc4)C(=O)[C@@H]3CC[C@@H]12`, 3.51%.
The result for `COCCCN1C(=O)c2cccc3c(C(=O)c4ccccc4)ccc(c23)C1=O` reads 10.4%; that for `c1cncc(CCNc2ccc3ncc(-c4cc5ccccc5o4)n3n2)c1`, 2.68%.
The result for `CC(C)(C)NCCOCCOc1ccc(Cl)c(Cl)c1` reads 4.77%.
As to `CCC(C)NCCOCCOc1cc(C)cc(C)c1C` (stereo not drawn), the inhibition was -6.95%.
For the compound `COc1cc(CN2CCN(Cc3cccnc3)CC2)cc(OC)c1OC`, the inhibition is 6.15%.
The result for `Cc1ccc(C)n1C(Cc1ccccc1)C(=O)O` (stereo not drawn) reads 17%; that for `COc1ccc(CN2CCN(Cc3ccccc3OC)CC2)cc1Br`, 5.52%.
